Consider 12 compounds from PubChem BioAssay (NCI).

Each structure is given as a SMILES string. The panel holds about 83,000 compounds, 20% with a hit somewhere; the sample as a whole holds those more often.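 For each line, cells grew in 96-well plates with the test compound present at a single concentration for 48 hours.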 Calls of active or inactive are those of the source. The calls were made as follows: active = growth percent below 10; inactive = the rest.

For this assay, the system named is HL-60(TB) leukemia. The assay can be described thus: NCI-60 one-dose screen, 48 h (100 = growth as untreated, 0 = no growth, -100 = all killed). The note with it: 10 µM unless noted.
Take `CC(=O)[C@@H]1CC[C@]2(C(=O)n3ccnc3)CC[C@]3(C)[C@H](CC[C@@H]4[C@@]5(C)Cc6c([nH]c7ccccc67)C(C)(C)[C@@H]5CC[C@]43C)[C@@H]12`: the growth is 90.9% (inactive).

Regarding `CSc1nc2ccc(C)cc2cc1/C=C1/C=C(c2ccccc2)NC1=O`, the growth is 87.4% (inactive).

Turning to `CC1(C)CC[C@]2(C(=O)N3CCNCC3)CC[C@]3(C)C(=CC[C@@H]4[C@@]5(C)CCC(=O)C(C)(C)[C@@H]5CC[C@]43C)[C@@H]2C1`, the growth is 102% (inactive).

`COc1ccc(-c2cc(-c3ccc(OC)cc3)nc(NCCCNc3ccnc4cc(Cl)ccc34)n2)cc1`: the growth is -37.7% (active).

Regarding `CCOC(=O)/C(=C/c1ccc([N+](=O)[O-])cc1)C(=O)c1ccccc1`, the growth is -20.8% (active).

On to `c1ccc(-c2nc(Nc3ccc(-c4nc5ccccc5[nH]4)cc3)nc(N3CCOCC3)n2)cc1`, for which the growth was -32.7% (active).

As for `N#Cc1c(-c2cccc(F)c2)cc(-c2cccnc2)[nH]c1=O`, the growth was 98% (inactive).

In the case of `COc1cc(CNC(=O)CCCC/C=C/C(C)C)ccc1OCc1cn(-c2cccc([N+](=O)[O-])c2)nn1`, the growth is 109% (inactive).

For the compound `COc1ccc(N2CCN(c3nc(-c4ccccc4)c(C#N)c(=O)[nH]3)CC2)cc1`, the growth was 55.2% (inactive).

Turning to `CCN(CC)CCOC(=O)Nc1c(C(C)C)cccc1C(C)C`, the growth was 101% (inactive).

For the compound `N#Cc1ccc(-c2csc(Nc3ccc4nc5n(c(=O)c4c3)CCC5)n2)cc1`, the growth was 103% (inactive).

Turning to `Cc1cc(O)c(C2=NN(c3ccc(S(N)(=O)=O)cc3)C(c3ccc(N(C)C)cc3)C2)c(C)c1Cl` (configuration not stated), the growth is 24.1% (inactive).
